From PubChem
M1 PAM parental – M1 PAM counterscreen hit in parental CHO-K1 cells; ATP EC20, Fluo-8 calcium fluorescence; 0% at ATP EC20, 100% at ATP max; activation, % at 3 µM; 0.02% of 360,000 active; AID 602247;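 active = activation above the run cutoff, the mean activation of all test compounds plus 3 SD, cut at about 40% in these data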;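 also: peak over basal fluorescence ratio in a 140 s read after ATP addition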
M1 ag – activates human CHRM1 receptor | activation, % at 3 µM | P11229 | CHO-K1 hM1, Fluo-8 calcium fluorescence, agonist mode; 0% DMSO, 100% acetylcholine EC100 | 0.33% of 360,000 active;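 active = activation above the run's mean compound activation plus 3 SD, cut at about 16% in these data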;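 also: peak over basal fluorescence ratio within a 140 s kinetic read after compound addition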
Target sequence (P11229 whole entry, looked up): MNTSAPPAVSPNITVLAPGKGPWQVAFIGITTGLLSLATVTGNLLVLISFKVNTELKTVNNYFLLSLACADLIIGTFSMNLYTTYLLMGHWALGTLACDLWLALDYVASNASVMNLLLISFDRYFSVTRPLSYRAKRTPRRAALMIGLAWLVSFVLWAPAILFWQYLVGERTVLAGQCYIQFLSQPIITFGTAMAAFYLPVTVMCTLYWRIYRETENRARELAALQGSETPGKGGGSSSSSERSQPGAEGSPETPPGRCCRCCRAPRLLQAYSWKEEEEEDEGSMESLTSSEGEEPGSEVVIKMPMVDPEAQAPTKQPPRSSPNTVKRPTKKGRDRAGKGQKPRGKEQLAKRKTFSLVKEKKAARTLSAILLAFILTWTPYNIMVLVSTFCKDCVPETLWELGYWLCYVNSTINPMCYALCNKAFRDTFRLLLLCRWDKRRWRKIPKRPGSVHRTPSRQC
M1 PAM – potentiates human M1 receptor response to acetylcholine; P11229; CHO-K1 hM1, Fluo-8 calcium fluorescence, ACh EC20; 0% = ACh EC20, 100% = maximal ACh; activation, % at 3 µM; 0.088% of 360,000 active; in the data active = activation above about 19%, passing the limit was not always enough
CHO-K1 Ca antag – counter-screen for M1 antagonists: effect in parental CHO-K1 cells; ATP-induced calcium, Fluo-8 fluorescence; inhibition, % at 3 µM; 0.6% of 360,000 active; AID 602250;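 active = inhibition above a per-plate cutoff, the plate's mean sample inhibition plus 3 SD, cut at about 24% in these data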;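 also: 0% = DMSO plus EC80 ATP and 100% = DMSO alone without ATP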
CHO-K1 Ca ag – counter-screen for M1 agonists: effect in parental CHO-K1 cells. Fluo-8 calcium fluorescence; scaled to maximal ATP response, vehicle zero. activation, % at 3 µM. 0.48% of 360,000 active; in the data active = activation above about 15%;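 also: untransfected CHO-K1 host cells lacking M1 receptor as counterscreen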
CHRM1 antagonist – human CHRM1 antagonism; inhibition, % at 3 µM; 1.3% of 360,000 active; P11229; AID 588852; CHO-K1 hM1, Fluo-8 calcium fluorescence, ACh EC80 antagonist;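 active = percent inhibition above its own plate's cutoff, namely the mean of that plate's compound wells plus 3 SD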;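 also: peak over basal fluorescence ratio during 140 s after agonist addition; 0% = ACh EC80 plus DMSO and 100% = DMSO alone without agonist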
The depositor's hits bear a star; . = not tested or not shown. Sampled rows, rich in hits. Any-hit rate of the full collection: about 2.3%.

SMILES | M1 PAM parental | M1 ag | M1 PAM | CHO-K1 Ca antag | CHO-K1 Ca ag | CHRM1 antagonist
Cc1ccc(C2(C)NC(=O)N(CC(=O)Nc3ccc4c(c3)OCO4)C2=O)cc1 (stereo unspecified) | -1.5 | 5.3 | 6.1 | 0.0 | 1.6 | -7.8
CC(=O)c1ccc(OCc2cc(C(=O)N(C)CCOc3ccc(C)cc3)no2)cc1 | -1.0 | 0.4 | -4.5 | -8.5 | 10.8 | 9.3
O=C1N(c2ccccc2)C[C@@H]2C[C@@H](c3cccs3)N3CCC[C@@]123 | -14.7 | -8.8 | -26.0 | 4.3 | 0.0 | 90.0*
CN(C)CC(=O)N1c2ccccc2Sc2ccc(Cl)cc21 | 14.7 | -9.8 | -27.9 | -4.0 | 5.3 | 98.9*
O=C(NCc1cccs1)C1CC(=O)N(c2ccc(Cl)cc2)C1 (stereo unspecified) | -8.5 | -10.0 | 5.4 | -1.6 | 0.3 | -9.7
CN(C(=O)CCCN1CCCC1=O)C1CCCN(Cc2ccccc2F)C1 (stereo unspecified) | 5.1 | -6.5 | -22.7 | 7.0 | 0.3 | 80.7*
COc1cc(-c2nc(C(=O)NCC3CCCO3)cc3c2[nH]c2ccccc23)cc(OC)c1OC (stereo unspecified) | -14.7 | -2.8 | -12.2 | 5.0 | 4.4 | 11.5
Cc1cc(Cl)ccc1NC(=S)NCc1ccc(Cl)cc1 | -2.7 | 2.0 | -13.4 | 21.1 | 7.5 | 1.5
CC(C)[C@H](CN1CCC[C@H]1CN1C(N)=NC[C@@H]1Cc1ccccc1)N1C[C@@H](Cc2ccccc2)N(CCc2ccc(Cl)c(Cl)c2)C1=N | -1.5 | -10.8 | -10.3 | -6.5 | -0.3 | 14.1
O=C(c1ccoc1)N1CCC2(CCCN(Cc3ccc(F)c(F)c3)C2)C1 (stereo unspecified) | 5.8 | -6.0 | -22.0 | -3.6 | 0.3 | 54.7*
O=C(/C=C1\NC2(CCCC2)Cc2ccccc21)C(=O)N/N=C/c1ccc(O)c(O)c1 | 7.8 | 16.9* | 18.8 | -0.1 | 1.2 | -10.5
O=S1(=O)NC(=NCC(c2ccco2)N2CCCCC2)c2ccccc21 (stereo unspecified) | 4.4 | -8.0 | -24.3 | -9.8 | 0.7 | 57.2*
Cc1ccc(S(=O)(=O)N(C)C[C@@H]2OCc3cn(nn3)CCCC(=O)N([C@@H](C)CO)C[C@H]2C)cc1 | 5.3 | -0.3 | 25.2* | -6.5 | 0.1 | -27.6
CC(C)N(Cc1ccccc1)C(=O)CN1C(=O)COc2ccc(S(=O)(=O)N3CCCCCC3)cc21 | 38.0 | 5.9 | -2.2 | -30.0 | 16.1* | 9.1
COC(=O)c1ccc(NC(=S)NC2CC3CCC2C3)cc1 (stereo unspecified) | 10.8 | -3.6 | -5.8 | 12.6 | 16.5* | 17.4
CCCc1cc(=O)oc2cc(OC(=O)CN3C(=O)NC4(CCCC4)C3=O)ccc12 | 5.9 | 0.9 | -8.2 | 5.3 | 1.6 | 15.7
COc1ccc(C(C)(NC(C)=O)c2nc(/C=C/c3ccccc3)cs2)cc1 (stereo unspecified) | -10.9 | 0.3 | 4.4 | 31.7* | -0.2 | -7.9
CCN=C(NCC)SC1CC(=O)N(c2ccc(F)cc2)C1=O (stereo unspecified) | 5.0 | -0.3 | -18.0 | 13.8 | 5.7 | 34.9*
Cc1ccc(C(=O)NCC(=O)N2CCN(c3cccc(Cl)c3)CC2)s1 | -12.6 | -0.7 | 5.2 | 4.6 | 0.3 | 4.3
COC(=O)c1ccc(COC(=O)c2ccc(SC)cc2OC)cc1 | 12.0 | -8.6 | 8.2 | 11.2 | 19.9* | -3.8
C=C1[C@@H](CCO)N(S(=O)(=O)C(C)(C)C)C[C@@H]1C | -1.8 | -1.4 | 2.1 | -0.3 | 0.1 | -1.2
CC(CC(=O)NNC(=O)c1ccncc1)c1ccccc1 (stereo unspecified) | 15.3 | -1.8 | 11.3 | -6.3 | 2.1 | -9.1
COc1ccccc1N(C)S(=O)(=O)c1ccc(C(=O)Nc2ccc(C(N)=O)cc2)cc1 | 8.5 | -1.5 | 2.4 | -10.0 | 1.8 | -0.7
Cc1ccc(C(=O)Nc2cccc3[nH]c(C(F)(F)F)nc23)cc1 | 0.4 | 0.9 | 4.5 | -0.9 | 16.7* | -10.5
Cc1cccc(C)c1NC(=O)C(=O)NCCc1c[nH]c2ccccc12 | 18.2 | 17.3* | 7.0 | -14.7 | 8.0 | -31.6
SMILES | M1 PAM parental | M1 ag | M1 PAM | CHO-K1 Ca antag | CHO-K1 Ca ag | CHRM1 antagonist
CC(C)NC(=O)CN1CCN(Cc2nc(C(c3ccccc3)c3ccccc3)no2)CC1 | 16.6 | -5.3 | -28.4 | -10.5 | 3.3 | 51.7*
CC1(c2nnnn2-c2ccc3c(c2)OCCO3)CCC(=O)N1CCCn1ccnc1 (stereo unspecified) | -9.0 | . | . | -1.7 | 0.2 | .
CCCc1cc(=O)[nH]c(SCC(=O)Nc2ncc(S(=O)(=O)c3ccc([N+](=O)[O-])cc3)s2)n1 | -10.9 | -2.8 | -2.0 | -1.6 | 0.2 | -4.3
Cc1cccc(OCCCn2c(=O)sc3ccccc32)c1 | 3.2 | -4.9 | -2.8 | -4.0 | -0.1 | 14.3
c1nc(C2CCCCC2)cc2cc3c(cc12)OCO3 | 19.2 | -9.2 | 0.8 | -11.2 | 0.2 | -12.6
Cc1cccc2cc(-c3nc4c(C)cccn4c3NCc3ccco3)c(=O)[nH]c12 | 12.5 | 2.2 | -15.4 | -2.7 | 2.8 | 27.8*
